Percent Effect data for 17 compounds are collected here from ChEMBL document CHEMBL3988442, “University of Dundee, Small-Polar-MMV Screening Library” (2021).

In assay [1] the target is T1, Aspartate--tRNA(Asp/Asn) ligase (Mycobacterium tuberculosis (strain ATCC 25618 / H37Rv)) (UniProt P9WFW3). Also: in the data most compounds retested in dose-response had high values.
T1 sequence (whole entry): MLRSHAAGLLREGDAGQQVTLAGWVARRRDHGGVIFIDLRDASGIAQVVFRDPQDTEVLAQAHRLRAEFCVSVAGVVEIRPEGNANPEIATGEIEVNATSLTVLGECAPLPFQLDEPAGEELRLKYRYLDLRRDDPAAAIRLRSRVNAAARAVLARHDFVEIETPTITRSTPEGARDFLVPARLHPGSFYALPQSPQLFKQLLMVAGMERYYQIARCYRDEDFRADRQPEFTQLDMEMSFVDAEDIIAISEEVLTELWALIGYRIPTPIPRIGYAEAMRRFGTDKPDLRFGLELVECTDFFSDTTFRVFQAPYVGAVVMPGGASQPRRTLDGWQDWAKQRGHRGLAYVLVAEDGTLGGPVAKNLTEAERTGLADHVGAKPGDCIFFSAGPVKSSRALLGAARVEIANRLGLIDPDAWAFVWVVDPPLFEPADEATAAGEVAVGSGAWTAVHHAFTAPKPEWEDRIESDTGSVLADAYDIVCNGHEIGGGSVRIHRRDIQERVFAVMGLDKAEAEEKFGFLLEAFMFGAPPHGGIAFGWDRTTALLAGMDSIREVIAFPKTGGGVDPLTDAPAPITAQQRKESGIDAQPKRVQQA
Nature of the assay: Assay for Asp RNA synthetase-1 from Mycobacterium tuberculosis. Also noted: scale not given: direction of the effect not stated beside the values. The class given is functional. As to conditions: 30 µM.

For assay [2], the target named is Shiga toxin 2 (Escherichia coli O157:H7) (UniProt P09385+P09386). Nature of the assay: E. coli 0.157:H7 Shiga Toxin SOP - stx2 screening assay. The class given is functional. As to conditions: 30 µM. Also noted: scale not given: direction of the effect not stated beside the values.

As for `CN1CCCN(C[C@@H]2CN(C(=O)CCC3CCCC3)C[C@@H]2CO)CC1`, the Percent Effect in assay [1] is 6.99%; in assay [2], -19.6%.
Take `COCCN1CC[C@@H](O)[C@@H]1Cc1ccccc1`: the Percent Effect in assay [1] is 1.19%; in assay [2], -38.2%.
Consider `CC(C)NC(=O)c1nnn(-c2cccc(C(F)(F)F)c2)c1N`, for which the Percent Effect is 0.111% in assay [1] and -1.08% in assay [2].
On to `Cc1cc(C)n(CC2CN(Cc3nc(-c4ccco4)no3)CCO2)n1` (centres undefined), for which the values for the Percent Effect in assay [1] and in assay [2] were 1.64% and -16.4%, respectively.
As for `CN(CC1CC1)C(=O)CN(Cc1cccc(O)c1)C1CCC(O)CC1` (centres undefined), the figures for the Percent Effect in assay [1] and in assay [2] were -0.296% and 6.41%, respectively.
The like results for `Cn1cc(-c2cnc(N3CCOCC3)nc2)cc1C(=O)N1CCOCC1` were, in that order, -3.52% and -3.46%.
`Cc1cc(C)n(CC2CCCN2C(=O)c2cnn(C)c2C2CC2)n1` (centres undefined): the Percent Effect in assay [1] worked out at 1.84%; in assay [2] it was 1.91%.
For the compound `CCn1cc(Br)c(C(=O)NCc2cnn(C)c2)n1`, the values for the Percent Effect in assay [1] and in assay [2] were -2.73% and -41.5%, respectively.
The like results for `CC(C)c1cc(NC(=O)CN2CCc3ccccc3C2)on1` were, in that order, -1% and -13%.
As for `CC1=Nc2c(c(=O)[nH]n2C2CCCC2)C(c2cccc(O)c2)S1` (centres undefined), the Percent Effect turned out to be 0.174% in assay [1] and 10.3% in assay [2].
The like results for `COc1cc(CN(C)C(=O)Nc2cc(C)on2)ccc1SC` were, in that order, 2.27% and -8.55%.
On to `O=C(CCc1nccs1)N1CCN(c2ncccn2)CC1`, for which the Percent Effect in assay [1] was -0.577%; in assay [2], 11.5%.
In the same order, the values of `CCCc1noc(CCC(=O)NC(C)c2nnc3n2CCCCC3)n1` (centres undefined) are -4.13% and -15.1%.
On to `c1ccc(CN2CCCC(c3nccnc3-n3ccnc3)C2)cc1` (centres undefined), for which the Percent Effect in assay [1] is 2.31%; in assay [2] it was -2.34%.
Regarding `O=C1CCC2(CCCN(CCc3ccccc3)C2)N1Cc1cccnc1` (centres undefined), the figures for the Percent Effect in assay [1] and in assay [2] were 4.25% and -5.68%, respectively.
The like results for `CN(Cc1ccsc1)C(=O)c1cc2c([nH]c1=O)CCCC2=O` were, in that order, -1.51% and 12.2%.
With `CCC1=N[C@@]2(CC[C@@H]3CN(CC4CC4)C[C@@H]32)C(=O)N1C`, the Percent Effect in assay [1] was -1.79%; in assay [2], 6.84%.
